Values without a mark were called inactive.

This is an account of results in PubChem BioAssay.

A short description of the test: JC-1 mitochondrial signal, unstimulated adipocytes – cell-based, JC-1 fluorescence, 3T3-L1 adipocytes, 24 h, 100 nL compound, profiling panel (AID 1168). Also: test concentration not given here. Conditions: JC-1 mitochondrial fluorescence, higher = more signal, called active from +8 up or from −8 down.
In the case of `C=CC[C@@]1(C(=O)N(C)C)N=C(c2ccc(OCCCO)cc2)O[C@@H]1c1ccccc1N=[N+]=[N-]`, the z-score is 1.04.

Regarding `C=C(C)C1C(=C)CN([C@H](CO)c2ccccc2)C1=O` (stereo partly specified), the z-score was 0.113.

For the compound `O=C(O)[C@@]1(CCS(=O)(=O)c2ccccc2)COC(c2ccc(OCCCO)cc2)=N1`, the z-score is 0.148.

`COC(=O)[C@@]1(Cc2ccc(OC)cc2)[C@H]2c3cc(C(=O)N(C)C)n(CCN4CNCC4=O)c3C[C@H]2CN1C(=O)c1ccccc1`: the z-score is 0.489.

With `[N-]=[N+]=NCc1ccccc1[C@@H]1OC(c2ccc(OCCCO)cc2)=N[C@]1(Cc1ccccc1N=[N+]=[N-])C(=O)N1CCOCC1`, the z-score was -1.06.

Take `CN(C)CCCCCCNC(=O)[C@@H]1C[C@@H]2C(=O)N[C@@H](CCCCN)C(=O)N2[C@@H]1c1cccc(OCCO)c1`: the z-score was 0.247.

`CN1C(=O)C2C=CC(C(O)C3=C[C@H]4C[C@@H](C3)C4(C)C)N(Nc3ccccc3)C2C1=O` (stereo partly specified): the z-score was -0.209.

With `COC(=O)c1c(CC[C@@H](CO)NC(=O)N[C@H](Cn2cc(Cc3ccccc3)nn2)C(C)C)oc(C(C)=O)c1C(=O)OC`, the z-score was 1.58.

With `CN(C)CCCNC(=O)[C@@]1(c2ccc([N+](=O)[O-])cc2)CC(=O)N(C2CCCCC2)[C@@H]1c1ccc(CO)cc1`, the z-score is 0.255.

Consider `C=CCN1C(=O)[C@@]2(O[C@@H](CCO)[C@H]([Si](C)(C)c3ccc(OC)cc3)[C@H]2C)c2cc(NC(=O)c3ccc(OC)cc3)ccc21`, for which the z-score is 1.58.

For the compound `COc1ccc([C@H]2C[C@H]3C(Br)=C[C@@H]2C(=O)[C@]32CO2)cc1`, the z-score is 0.558.
